High-throughput results as filed in PubChem.
mHTT-CaM PPI inh – mutant huntingtin-calmodulin interaction inhibitors – biochemical, AlphaScreen, primary screen | inhibition, % at 15 µM | P42858 | AlphaScreen His-mHTT/GST-CaM binding, luminescence | 3.6% of 190,000 active;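 also: 0% = both proteins with DMSO and 100% = one protein alone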
Pf apPOL inh – Pf-apPOL inhibitors, biochemical, fluorescence; Plasmodium falciparum apicoplast DNA polymerase (apPOL); Recombinant Pf-apPOL, molecular beacon fluorescence, 1.5 h; inhibition, % at 10 µM; 0.25% of 210,000 active
Starred values were filed as active, the others as inactive; i = inactive; nt = not tested or not shown. Hits are enriched below; roughly 3.5% of the tested compounds scored in any of these assays. Rule as the data show it: active = inhibition above about 50%; inactive = the rest.

SMILES | mHTT-CaM PPI inh | Pf apPOL inh
Cc1ccccc1CNC(=O)C1(C)Cc2ccccc2C(=O)N1C(C)C (stereo not given) | -1 | 0
Cn1nc(C(=O)NCc2ccc(F)cc2)c2c1CCN(C(=O)c1cccc(F)c1)C2 | -3 | -8
c1ccc(C2=NN3C(C2)c2ccccc2OC32CCCCC2)cc1 (stereo not given) | 44 | -1
O=C1C(Nc2ccccc2)=CC(c2ccccc2[N+](=O)[O-])N1c1ccccc1 (stereo not given) | 66* | 1
O=C1C(=O)N(C(c2ccccc2)c2ccc(Cl)cc2)c2ccccc21 (stereo not given) | 93* | -2
Oc1c(Cl)cc(Cl)cc1C=Nc1cccc2cccnc12 | 55* | 6
Cc1nnc(NC(=O)c2cccnc2)s1 | -2 | -4
COc1ccc(-c2ncc3c(n2)CCN(C(=O)C2CCCO2)C3)cc1 (stereo not given) | 4 | -4
Cc1ccccc1Cc1c(C)nc2c(C(=O)NCc3ccccc3)cnn2c1C | 12 | -6
COc1cccc(C(=O)Nc2nccn(-c3ccc(Br)cc3)c2=O)c1 | -5 | 0
COc1ccc(S(=O)(=O)n2nnc3ccccc32)c(C)c1 | -2 | 19
CCN(CC)CCNC(=O)COc1ccc(OC)cc1 | -1 | 3
Cc1ccc(NC(=O)N2CCC3(CC2)Nc2cc(F)ccc2-n2cccc23)cc1F | 86* | -4
Cn1nc(C(=O)NCc2ccccc2)c2c1CCN(C(=O)c1ccc(C#N)cc1)C2 | 21 | -2
O=C(NCCCOc1cccc2cccnc12)c1ccc2c(c1)OCO2 | 7 | -4
O=C(NCc1cccnc1)c1ccc(Cl)cc1Cl | -2 | -5
COc1ccc(OC)c(NC(=O)c2c(NCc3cccc(F)c3)sc3c2CCC3)c1 | 73* | -16
O=C(Nc1cnc(N2CCCCCC2)nc1)C1CCCC1 | 2 | -7
COc1ccc(C2CC(C(F)(F)F)n3nc(C(=O)Nc4ccc(C)cc4C)cc3N2)cc1OC (stereo not given) | 2 | -2
CCOC(=O)Nc1nc(CC(=O)NCc2ccccc2OC)cs1 | -3 | -12
O=C(O)c1ccc2c(c1)C1C=CCC1C(c1cccc([N+](=O)[O-])c1)N2 (stereo not given) | 85* | -2
COc1cccc(CNc2ccc(C)c(C)c2)c1 | 53* | 0
O=C1c2ccc(Br)cc2C(=O)N1Cc1ccc2c(c1)OCO2 | -5 | -9
Cn1ccc2c(cc(C(=O)N3CCCCC3)n2C)c1=O | -7 | -2
CCOc1ccccc1C1CC(c2ccc(Br)cc2)Nc2nc(N)nn21 (stereo not given) | 99* | 0
SMILES | mHTT-CaM PPI inh | Pf apPOL inh
CC(C)(C)c1ccc(OCC(O)CN)cc1 (stereo not given) | -2 | -10
CCOc1ccc(NC(=O)CN2CCc3ccccc3C2C(=O)N2CCC(C)CC2)cc1 (stereo not given) | 13 | -3
C[C@@H](c1ccccc1)N1C[C@@H](COCc2ccccc2)Oc2cc(N3CCC[C@H]3C(N)=O)ccc2S1(=O)=O | 16 | -5
Cc1cc(C)n(-c2ccc(C(=O)Nc3cccc(-c4csc(C)n4)c3)nn2)n1 | -4 | 2
O=C1NC(=O)C2C1ON(c1ccccc1)C2c1ccc(F)cc1 (stereo not given) | 2 | -14
CC1=NN(c2cccc(Cl)c2)C(=O)/C1=C/c1ccc(Cl)c([N+](=O)[O-])c1 | 76* | 3
Cc1ccc([N+](=O)[O-])c2c1N=C(c1ccc([N+](=O)[O-])cc1)NO2 | 1 | -1
CCc1cc2c(=O)c(-c3nc4ccccc4n3C)c(C(C)(C)C)oc2cc1O | -6 | 3
COc1cccc(/C=C2/SC(=Nc3ccccc3Cl)NC2=O)c1OC | 8 | -3
CCOc1ccc(NC(=O)c2c(NCc3ccccn3)sc3c2CCC3)cc1 | 59* | -15
CC(C)(C)NC(=O)NC1CCN(c2ccccc2)C1=O (stereo not given) | 1 | -1
Cc1ccc(CSc2nnc(N)s2)cc1 | nt | -5
COC(=O)C1CN(Cc2ccc(F)cc2)CCS(=O)(=O)N1Cc1ccc(C(F)(F)F)cc1 (stereo not given) | 69* | -3
CC1=NN(c2cc(Cl)ccc2Cl)C(=O)/C1=C/c1ccccc1 | 14 | 3
O=C(Cn1ccc2c(=O)[nH]ccc21)Nc1ccccc1Cl | 17 | 82*
COc1cccc(N2CCN(C(=O)c3csc(-c4cccnc4)n3)CC2)c1 | 19 | -2
O=C(Nc1ccc2c(c1)CCCN2C(=O)C1CC1)c1cc(Br)ccc1Cl | -8 | -4
O=C1NN(c2ccccc2)C(=O)/C1=C/c1cccc(Br)c1 | 54* | -3
COc1ccccc1NC(=O)N1CCC2(CC1)Nc1cc(F)ccc1-n1cccc12 | 57* | -9
COc1cccc(-c2nc(C3CCN(C(=O)c4ccc(F)c(F)c4)CC3)no2)c1 | 7 | -3
COc1cc(C2OC3=C(C(=O)CC(C)(C)C3)C(N)=C2C#N)ccc1O (stereo not given) | -4 | -5
CC(=O)N1CCC2(CC1)N=C(c1ccccc1O)CC(c1ccc(C)cc1C)N2 (stereo not given) | 58* | -5
C=CCOc1ccc(/C=C2\SC(=N)N(c3nccs3)C2=O)cc1OCC | 74* | -79
CCN(CC)c1ccc(CN2CCN(c3ncccn3)CC2)cc1 | 8 | -10
Cc1cc(C)c(C#N)c(SC/C=C/c2ccccc2)n1 | -140 | 4
SMILES | mHTT-CaM PPI inh | Pf apPOL inh
Cc1ccccc1NCN1C(=O)S/C(=C\c2ccccc2)C1=O | 53* | 0
O=C(NCCC1=CCCCC1)C(=O)Nc1ccon1 | -7 | -6
Cc1cc(O)c2c(c1)OC(=Cc1ccccc1F)C2=O | 42 | 7
Cc1ccc(C)c(NC(=O)C2CC(=O)N(CCc3c[nH]c4ccc(F)cc34)C2)c1 (stereo not given) | 22 | 0
O=c1c2oc3nc(-c4ccccc4)cc(-c4ccco4)c3c2ncn1N=Cc1ccc(F)cc1 | nt | -5
Cn1nc(C(=O)NCc2ccccc2)c2c1CCN(C(=O)c1ccc(F)cc1)C2 | 19 | 3
Cc1ccc(NC(=O)N2CCC3(CC2)Nc2cc(F)ccc2-n2cccc23)cc1 | 61* | -5
O=C(CCc1ccccc1)N1CCN(c2cc(-c3cccnc3)[nH]n2)CC1 | 2 | -1
CC(=O)c1ccc(NC(=O)CSc2ncnc3nc(C)ncc23)cc1 | -13 | -10
CC(C)(C)NCC(O)COc1ccc(C23CC4CC(CC(C4)C2)C3)cc1 (stereo not given) | 100* | 0
Cc1cc(C)n(CC(=O)Nc2ccc3cn[nH]c3c2)n1 | 15 | 2
Cc1ccc(-c2cc(O)cc3sc(=O)oc23)cc1C | 79* | 8
CCc1ccc(N(CC)C(=O)c2ccc3[nH]c4c(c3c2)CN(C(C)=O)CC4)cc1 | 68* | -2
O=C1CC(c2ccco2)Sc2nc(-c3ccc(F)cc3)nn21 (stereo not given) | 100* | -8
CCC(=O)N1CCCC(c2ccnc(Nc3ccc(OC)cc3)n2)C1 (stereo not given) | -1 | -7
